HT1080-NT tox – kills 2HG-producing HT-1080-NT fibrosarcoma cells; actives 1.6% (n = 360,000); Potency, µM (doses to about 46.1 µM), most hits filed as cytotoxic; HT-1080-NT fibrosarcoma viability, CellTiter-Glo ATP luminescence, 48 h;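 note: NT is the 2HG producing partner of a matched IDH1 knockdown line; nearly all actives have a fitted effect of over 55% in size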
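Toxicity toward the 2HG-producing NT line was scored as %Activity, normalised to DMSO and no-cell wells, from CellTiter-Glo luminescence after 48 hours' treatment.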
HT1080 IDH1KD tx – toxicity to HT-1080 IDH1 knockdown cells (counter line); HT-1080 IDH1 knockdown viability, ATP luminescence, 48 h; actives 2% (n = 360,000); Potency, µM (top dose mostly 46.1 µM), usual class: cytotoxic
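CellTiter-Glo luminescence after 48 h compound exposure at 37 degrees C of IDH1-knockdown HT-1080 cells in 5% FBS RPMI. %Activity scaled between DMSO wells and cell-free media wells, with curves fitted and assigned curve classes.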
DT40 TDP1 no CPT – qHTS for Inhibitors of human tyrosyl-DNA phosphodiesterase 1 (TDP1): qHTS in cells in absence of CPT; DT40 Tdp1-/- hTDP1 cells, no CPT, ATP luminescence, 48 h; actives 15% (n = 420,000); Potency, µM (series often up to 46.2 µM), usual class: inhibitors; note: nearly all actives have a fitted effect of over 55% in size
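Readout: luminescence from CellTiter-Glo after 30 min in the dark at RT. Cells: DT40 Tdp1-/- with stable hTDP1, 400/well. Exposure: compounds alone, ≥48 hr, 37 °C.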
DT40 TDP1 CPT – growth inhibition of DT40 Tdp1-/-;hTDP1 cells with camptothecin (screen for TDP1 inhibitors) | chicken DT40 Tdp1-/-;hTDP1 cells + 20 nM CPT, ATP luminescence, 48 h | actives 12% (n = 420,000) | Potency, µM (titrated, usually from 46.2 µM), actives largely listed as inhibitors; note: nearly all actives have a fitted effect of over 55% in size
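Cell growth measured by CellTiter-Glo luminescence after a minimum 48 h, 37 C compound exposure with 20 nM CPT in Tdp1-knockout DT40 cells stably expressing hTDP1, seeded 400/well; qHTS titration format.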
KB-V1 MDR tox – kills drug-selected multidrug resistant KB-V1 cells | KB-V1 MDR cells viability, CellTiter-Glo, 72 h | Potency, µM (doses to about 46.1 µM), actives largely listed as cytotoxic | actives 3.4% (n = 400,000); note: nearly all actives have a fitted effect of over 60% in size
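Following 72 h at 37 degrees C with compound, KB-V1 cell viability was read by CellTiter-Glo luminescence, medium being phenol-red-free DMEM plus 10% FBS; concentration-response parameters came from normalized, curve-fitted qHTS data.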
KB-3-1 tox – KB-3-1 parental cell cytotoxicity; KB-3-1 viability, CellTiter-Glo ATP luminescence, 72 h; Potency, µM (doses to about 46.1 µM), usual class: cytotoxic; actives 1.4% (n = 400,000); AID 1347075; note: nearly all actives have a fitted effect of over 60% in size
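Using CellTiter-Glo luminescence, growth of non-resistant KB-3-1 adenocarcinoma cells is assessed 72 h after pin-tool compound addition at 37 °C. Normalized responses across the concentration series yield fitted curves.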
Hits are given with their value; i = inactive; ? = inconclusive; nt = not tested or not shown; [ ] = dose if it differs, or a comment. This is a sample that favours compounds with a hit; in the whole collection about 19% have one here. Calls come from the whole dose curve; as a rule, active = well fitted curve in the direction sought with a large enough effect; inconclusive = small, poorly fitted or top-dose-only effect, or another doubt; inactive = no such curve, though single readings can be large; an effect the other way counts as inactive or inconclusive.

SMILES | HT1080-NT tox | HT1080 IDH1KD tx | DT40 TDP1 no CPT | DT40 TDP1 CPT | KB-V1 MDR tox | KB-3-1 tox
COc1cccc(N2CCN(C(=O)c3c(C)nn(-c4ccccc4)c3C)CC2)c1 | i | i | i | i | i | i
COC(=O)C1(C(=O)OC)CCCCN(S(=O)(=O)c2ccc(C)cc2)CCC1 | i | i | 20.6µM | ? | ? | ?
COc1cc(-c2cc(=O)c3c(O)cc(O)cc3o2)ccc1O | i | i | ? | 21µM | i | i
Cc1cc(Nc2cccc(O)c2)c2cccc(Br)c2n1 | nt | nt | i | i | i | i
CCN(CC)C(=O)c1cccc(-c2csc(C(NC(C)=O)c3ccccc3)n2)c1 (configuration not stated) | i | i | ? | ? | i | i
CCC(C)NC(=O)CN1C(=O)c2cccc3cccc1c23 (configuration not stated) | i | i | i | i | ? | i
C=CCn1c(COc2ccc(OC)cc2)nc2ccccc21 | i | i | ? | ? | i | i
c1ccc(-n2ncc3c(NCc4ccc5c(c4)OCO5)ncnc32)cc1 | ? | ? | ? | i | 21µM | i
C/C(=N/Nc1ccc(C(=O)c2c(C)cc3ccccn23)cc1[N+](=O)[O-])c1ccc(O)cc1 | i | i | ? | 18µM | i | i
COc1ccc2nc(SCC(=O)N3CCCCCC3)c(C#N)cc2c1 | i | i | 16µM | ? | ? | i
COc1ccc(N(CC(=O)Nc2ccccc2C(N)=O)S(=O)(=O)c2ccc(C)c([N+](=O)[O-])c2)cc1 | i | i | 23µM | ? | ? | i
O=S1(=O)c2ccccc2N(Cc2cccc(Cl)c2)c2ccccc21 | nt | nt | ? | ? | i | i
CC(C)c1ccc(NC(=O)c2cc(S(=O)(=O)NCc3ccccc3Cl)ccc2F)cc1 | nt | nt | 9.2µM | 6.5µM | ? | ?
CC1CCCC(C)N1C(=O)COC(=O)c1ccc(F)c(S(=O)(=O)N2CCOCC2)c1 (configuration not stated) | i | i | i | i | i | i
O=C(OCC(=O)N(Cc1ccccc1)Cc1ccccc1)c1ccccc1O | i[9.24 µM] | i | ? | 18.4µM | i | i
COc1ccc([C@H]2/C=C\CN(S(=O)(=O)c3cccc4cccnc34)[C@@H](C)C(=O)N2Cc2ccc(F)cc2)cc1 | i | i | 15µM | 18µM | i | i
Cc1ccc(CNC(=O)CSc2nc3c(sc4ccccc43)c(=O)n2CCCC(=O)NCCO)cc1 | nt | nt | ? | i | i | i
CC/C(=N\NC(=O)c1cc(C2CC2)[nH]n1)c1ccccc1 | i | i | i | i | ? | i
CCCc1cc(=O)[nH]c2nnc(SCC(=O)Nc3ccc(OC)cc3)n12 | nt | nt | i | i | nt | nt
CCCCN(CCCC)S(=O)(=O)c1ccc(C(=O)Nc2sc3c(c2C(N)=O)CCN(CC)C3)cc1 | nt | nt | ? | ? | i | i
COC[C@H]1CCCN1c1ccc2c(c1)O[C@@H](COCc1ccccc1)CN([C@H](C)c1ccccc1)S2(=O)=O | i | i | 13µM | 9.2µM | i | i
O=C(CCc1nc(-c2ccccc2)no1)NC1CCCCC1 | i | i | i | i | 21µM | i
CN(CCc1ccc(Cl)c(Cl)c1)C[C@@H](O)COc1ccc(NS(C)(=O)=O)cc1 | nt | nt | 24µM | ? | nt | nt
COc1cc(NC(=O)c2cc([N+](=O)[O-])ccc2NC(=O)CNCc2ccccn2)cc(OC)c1 | i | i | ? | i | ? | ?
O=C(OCC(=O)N(CCc1ccccc1)Cc1ccccc1)c1ccccc1O | i | i | ? | 18.4µM | i | i
SMILES | HT1080-NT tox | HT1080 IDH1KD tx | DT40 TDP1 no CPT | DT40 TDP1 CPT | KB-V1 MDR tox | KB-3-1 tox
CSc1ccc(S(=O)(=O)N2c3ccccc3CC2C)cc1 (configuration not stated) | i | ? | 21µM | ? | ? | ?
O=C(Cn1c(=O)nc(-c2ccccc2)c2ccccc21)Nc1ccc(Cl)cc1F | nt | nt | i | i | i | i
Cc1ccc(S(=O)(=O)Oc2cccc(N3C(=O)C4CC=CCC4C3=O)c2)cc1 (configuration not stated) | i | i | ? | 16.4µM | i | i
COc1cc2c(cc1OC)[C@@H]1Cc3cc4c(cc3[C@H](C2)N1C)OCO4 | i | i | i | i | i | i
O=c1cc(N2CCN(c3ccc(F)cc3)CC2)[nH]c(=O)n1-c1cccc(Br)c1 | nt | nt | 18µM | 10µM | nt | nt
CC(=O)NCCCc1nc2ccccc2n1Cc1ccc(C)cc1 | i | i | i | i | i | i
O=C(CCSc1nc(-c2ccco2)cc(C(F)(F)F)n1)NCc1ccccn1 | i | i | i | i | i | i
CC(C)c1ccc(NC(=S)NC2CCCCCC2)cc1 | i | ? | ? | ? | i | i
COc1ccc(NC(=O)c2ccc3ccccc3c2)cc1NS(=O)(=O)c1ccc(F)cc1 | i | i | ? | ? | 21µM | i
O=C(Cn1c(SCCOc2ccccc2Cl)nc2ccccc21)N1CCCCC1 | nt | nt | ? | ? | ? | i
COCCN(C(=O)c1ccco1)c1nc(-c2ccc(OC)cc2)cs1 | i | i | 16.4µM | 25.9µM | ? | i
CCn1nc(C)c(/C=N/NC(=O)c2ccc3c(c2)c(C)c(C)n3Cc2ccccc2)c1C | i | i | 10.3µM | 10.3µM | i | ?
O=C(NC1CCCCCC1)C1CCN(S(=O)(=O)c2cccc3cccnc23)CC1 | i | i | i | i | i | i
O=C(COc1ccc(F)cc1Cl)N(Cc1nnc(-c2ccccc2Cl)o1)C1CC1 | i | i | 16.4µM | i | ? | i
O=C(NCCOc1ccc(F)cc1)c1ccccc1SCc1ccccc1 | i | i | ? | i | ? | i
COc1ccc(-c2sc3ccccc3c2C#CCCO)cc1 | i | i | ? | 26µM | i | i
CC1CCCC(C)N1C(=O)COC(=O)Cc1ccc(Cl)cc1 (configuration not stated) | i | i | i | i | i | i
Fc1ccc(C2C3=C(Nc4ncnn42)c2ccccc2OC3c2ccncc2)cc1 (configuration not stated) | ? | i | ? | i | i | i
COc1ccc(-c2nc(C#N)c(NCc3ccco3)o2)cc1 | i | i | 16µM | ? | i | i
COC(=O)C1(C(F)(F)F)C2C=CC(C2)N1S(=O)(=O)c1ccc(C)cc1 (configuration not stated) | i | i | 20.6µM | 23.1µM | i | i
Nc1ncnc2nn(C3OC(CO)C(O)C3O)nc12 (configuration not stated) | ? | 13µM | 1.8µM | 4.1µM | ? | i

Screening data (PubChem BioAssay)
